Experimental data published in PubChem BioAssay (Tox21).
Inconclusive results are not listed. Calls of active or inactive are those of the source. Unless noted, calls follow the shape of the dose curve; as a rule, active = well fitted curve in the direction sought with a large enough effect in the repeat runs; inconclusive = weak or mixed curves; inactive = no such curve, though single readings can be large; an effect the other way counts as inactive or inconclusive.

Key:
[1] = qHTS assay for small molecule agonists of the p53 signaling pathway (AID 651631; calls by dose curve; also: nearly all actives have a fitted effect of over 15% in size)
Summary of the method: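 Testing took place in human colorectal HCT-116 cells with stable p53RE-driven beta-lactamase. After 16 h of compound exposure at 37 °C, a FRET substrate was added and fluorescence recorded 2 h later.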

[2] = qHTS assay for small molecules that induce genotoxicity in human embryonic kidney cells expressing luciferase-tagged ATAD5 (AID 651632); also: nearly all actives have a fitted effect of over 15% in size
Summary of the method: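 Cells were seeded at 2,000 per well, dosed with compound, and incubated 16 hr at 37C in 5% CO2. Luciferase activity was then quantified after a 30 min room-temperature incubation with Amplite.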

[3] = qHTS assay for small molecule agonists of the p53 signaling pathway - cell viability (AID 651633; calls by dose curve; also: series mostly up to about 83 µM; nearly all actives have a fitted effect of over 30% in size)
Summary of the method: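 Viability counter-read: CellTiter-Glo luminescence (30 min, room temperature) in the same p53RE-bla plates. These plates had been exposed to compounds for 16 h at 37 C.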

[4] = qHTS assay for small molecules that induce genotoxicity in human embryonic kidney cells expressing luciferase-tagged ATAD5 - cell viability (AID 651634; calls by dose curve; also: nearly all actives have a fitted effect of over 25% in size)
Summary of the method: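 Cells (HEK293T, luciferase-tagged ATAD5) are seeded at 2,000 per well, dosed with compound or DMSO vehicle, and incubated 15.5 hr at 37C and 5% CO2. CellTiter-Fluor is added for 30 min before fluorescence is measured.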

[5] = qHTS assay for small molecule disruptors of the mitochondrial membrane potential - cell viability (AID 720634; calls by dose curve;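 also: human HepG2 liver cancer cells; series mostly up to about 83 µM; nearly all actives have a fitted effect of over 20% in size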)
Summary of the method: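 Cytotoxicity was measured by ATP quantitation in HepG2 wells that had first been treated with compound for 1 hr and stained with m-MPI dye; CellTiter-Glo incubation was 30 min at room temperature.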

[6] = qHTS assay to test for compound auto fluorescence at 590 nm (red) in HepG2 cells (AID 720674)
Summary of the method: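 1 hr compound incubation on HepG2 cells, 37 C, 5% CO2; plate read ex 540 nm / em 590 nm; intensities reported as Rose Bengal sodium equivalents.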

[7] = qHTS assay to test for compound auto fluorescence at 535 nm (green) in HepG2 cells (AID 720675)
[8] = qHTS assay to test for compound auto fluorescence at 460 nm (blue) in HEK293 cells (AID 720678)
Summary of the method: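 After cell attachment (4-5 hr, 37C), compounds were pinned onto HEK293 monolayers in 10% dialyzed FBS medium. The blue channel (405/460 nm) was read following overnight culture. Equivalency was calculated against triamterene.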

[9] = qHTS assay to test for compound auto fluorescence at 590 nm (red) in HEK293 cells (AID 720679)
Summary of the method: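 Plates of HEK293 cells (10% dialyzed FBS) are treated with 23 nL compound or DMSO vehicle after a 4-5 hr attachment period, incubated overnight at 37C, and read for red fluorescence at 540/590nm.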

[10] = qHTS assay to test for compound auto fluorescence at 535 nm (green) in HEK293 cells (AID 720680)
[11] = qHTS assay to test for compound auto fluorescence at 460 nm (blue) in HEK293 cell free culture (AID 720681)
Summary of the method: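 Blue fluorescence (Ex 405/Em 460 nm, triamterene-equivalent) was read immediately after pin transfer of compound or DMSO into medium (DMEM, 10% FBS) without cells.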

[12] = qHTS assay to test for compound auto fluorescence at 535 nm (green) in HEK293 cell free culture (AID 720682)
Summary of the method: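 DMEM + 10% FBS, cell-free; cpd or DMSO pinned in; Ex485/Em535 read; output as fluorescein-equivalent signal.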

[13] = qHTS assay to test for compound auto fluorescence at 590 nm (red) in HEK293 cell free culture (AID 720683)
Summary of the method: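 Red-channel autofluorescence of compounds in culture medium (DMEM, 10% FBS), no cells, measured at 540/590 nm. Rose Bengal sodium is the reference fluorophore for equivalence.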

[14] = qHTS assay to test for compound auto fluorescence at 590 nm (red) in HepG2 cell free culture (AID 720684)
Summary of the method: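 No cells present: MEM + 10% FBS only. Compound pinned in, red label read (540/590 nm). Activity = fluorescence equivalent to Rose Bengal sodium.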

[15] = qHTS assay to test for compound auto fluorescence at 460 nm (blue) in HepG2 cell free culture (AID 720685)
Summary of the method: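 Cell-free plates of MEM plus 10% FBS received 23 nL compound or DMSO vehicle; blue-channel (405/460 nm) intensity scored against triamterene as reference fluorophore.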

[16] = qHTS assay to test for compound auto fluorescence at 535 nm (green) in HepG2 cell free culture (AID 720686)
[17] = biological target: Glucocorticoid receptor (Homo sapiens) (UniProt P04150); assay: qHTS assay to identify small molecule agonists of the glucocorticoid receptor (GR) signaling pathway (AID 720691; active = well fitted activation curve with a large enough effect in the signal ratio in the repeat runs, not every such curve was filed as active; the % refers to the signal ratio)
Glucocorticoid receptor (Homo sapiens), sequence (P04150 whole entry, looked up): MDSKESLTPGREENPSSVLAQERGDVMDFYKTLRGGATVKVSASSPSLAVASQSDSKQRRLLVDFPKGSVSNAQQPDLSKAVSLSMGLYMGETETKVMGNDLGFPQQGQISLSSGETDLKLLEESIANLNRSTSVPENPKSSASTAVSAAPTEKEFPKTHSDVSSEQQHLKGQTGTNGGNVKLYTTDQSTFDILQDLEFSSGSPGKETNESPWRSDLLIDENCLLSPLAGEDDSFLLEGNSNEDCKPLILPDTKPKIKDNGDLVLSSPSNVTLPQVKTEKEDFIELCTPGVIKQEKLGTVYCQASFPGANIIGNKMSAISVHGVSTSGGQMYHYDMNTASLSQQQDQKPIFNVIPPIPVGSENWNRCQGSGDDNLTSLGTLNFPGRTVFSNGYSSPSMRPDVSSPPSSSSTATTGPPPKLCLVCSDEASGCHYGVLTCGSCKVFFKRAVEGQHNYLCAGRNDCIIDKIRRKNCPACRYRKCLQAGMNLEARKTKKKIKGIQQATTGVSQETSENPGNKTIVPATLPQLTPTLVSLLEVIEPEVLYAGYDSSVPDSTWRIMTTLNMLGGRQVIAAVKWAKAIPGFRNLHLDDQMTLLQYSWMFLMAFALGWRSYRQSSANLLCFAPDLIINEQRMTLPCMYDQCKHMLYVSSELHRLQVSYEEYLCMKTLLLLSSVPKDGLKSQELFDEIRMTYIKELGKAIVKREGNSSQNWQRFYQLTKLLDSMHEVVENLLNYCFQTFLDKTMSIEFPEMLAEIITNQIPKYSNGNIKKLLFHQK
Summary of the method: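 Steps: seed GR-bla HeLa cells, incubate 4 h at 37 C/5% CO2; pin-transfer DMSO-dissolved compounds; incubate 18 h at 37 C; add LiveBLAzer B/G FRET substrate; after 2 h at room temperature, measure fluorescence.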

[18] = qHTS assay to test for compound auto fluorescence at 460 nm (blue) in HepG2 cells (AID 720687)
Summary of the method: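 Blue-channel autofluorescence (Ex/Em 405/460 nm, triamterene-equivalent) was measured after 1 hr compound exposure at 37 C, 5% CO2. Cells were HepG2, plated overnight at 37 C in MEM plus 10% FBS.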

[19] = biological target: Glucocorticoid receptor (Homo sapiens) (UniProt P04150); assay: qHTS assay to identify small molecule antagonists of the glucocorticoid receptor (GR) signaling pathway (AID 720692; active = well fitted inhibition curve with a large enough effect in the signal ratio in the repeat runs, not every such curve was filed as active; the % refers to the signal ratio)
Summary of the method: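 Antagonism was scored as loss of dexamethasone-driven (5 nM final) reporter signal in HeLa cells bearing a glucocorticoid response element–beta-lactamase construct, after 18 h compound exposure at 37 C and 2 h FRET substrate loading.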

[20] = qHTS assay for small molecule disruptors of the mitochondrial membrane potential (AID 720635)
Summary of the method: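 Mitochondrial membrane potential tracked with Mito-MPS dye, red aggregates (ex 540/em 590 nm) against green monomers (ex 490/em 535 nm). Compound treatment 1 hr at 37C, dye 30 min in HepG2.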

Measured: Potency

Cc1cc(N)n(-c2ccccc2)n1
inactive: [1] | [2] | [3] | [4] | [5] | [6] | [7] | [8] | [9] | [10] | [11] | [12] | [13] | [14] | [15] | [16]

Nc1ncnc2c1ncn2[C@@H]1O[C@H](CO)[C@@H](O)[C@H]1O
inactive: [1] | [2] | [3] | [4] | [5] | [6] | [7] | [8] | [9] | [10] | [12] | [14] | [15] | [16] | [17]

CCCCCCCCCCCCSC#N
inactive: [1] | [2] | [3] | [4] | [5] | [6] | [7] | [8] | [9] | [10] | [12] | [13] | [14] | [16] | [18] | [17]

C[Si](C)(C)O[Si](C)(C)O[Si](C)(C)C
inactive: [1] | [2] | [3] | [4] | [5] | [6] | [7] | [8] | [9] | [10] | [11] | [12] | [14] | [15] | [16] | [18]

CC(C)(O)C(=O)O
inactive: [1] | [2] | [3] | [4] | [5] | [6] | [7] | [8] | [9] | [10] | [11] | [12] | [13] | [14] | [15] | [16] | [18] | [17] | [19]

O=C(O)CNc1ccccc1
inactive: [1] | [2] | [3] | [4] | [5] | [20] | [6] | [8] | [9] | [10] | [11] | [12] | [13] | [14] | [15] | [16] | [18] | [19]

CCCCCO
inactive: [1] | [2] | [3] | [4] | [5] | [6] | [7] | [8] | [9] | [10] | [12] | [13] | [14] | [15] | [16] | [18] | [17] | [19]

CCOC(OCC)OCC
inactive: [1] | [2] | [3] | [4] | [5] | [20] | [6] | [8] | [9] | [10] | [11] | [12] | [13] | [14] | [15] | [16] | [18] | [17] | [19]

Cc1ccccc1CCO
inactive: [1] | [2] | [3] | [4] | [5] | [6] | [7] | [8] | [9] | [10] | [11] | [12] | [14] | [15] | [16] | [18]

COC(=O)/C=C/C(C)=C\C=C\C(C)=C\C=C\C=C(C)\C=C\C=C(C)\C=C\C(=O)O
inactive: [1] | [2] | [3] | [4] | [5] | [6] | [7] | [8] | [9] | [10] | [11] | [12] | [13] | [14] | [15] | [16] | [18] | [17]

O=S(=O)(O)c1cc(Cl)c(Cl)cc1Cl
inactive: [1] | [2] | [3] | [4] | [5] | [6] | [7] | [8] | [9] | [10] | [11] | [12] | [13] | [14] | [16] | [18]

CCCCCCCCCCCC(=O)OCC
inactive: [1] | [2] | [3] | [4] | [5] | [20] | [6] | [7] | [9] | [10] | [12] | [13] | [14] | [15] | [16] | [18] | [17] | [19]

NCCOCCOCCN
inactive: [1] | [2] | [3] | [4] | [5] | [6] | [7] | [8] | [9] | [10] | [11] | [12] | [13] | [14] | [15] | [16] | [18] | [17]

O=C(O)c1ccncc1
inactive: [1] | [2] | [3] | [4] | [5] | [6] | [7] | [8] | [9] | [10] | [12] | [13] | [14] | [16] | [18] | [17] | [19]
